# Experimental data from PubChem BioAssay (NCI).
# Compounds without any hit were thinned out: in the full panel of roughly 79,000, 15% have a hit. Values without a mark were called inactive. Calls of active or inactive are those of the source. Cut-off read from the data, not from the text of the source: active = growth inhibition above about 70%; inactive = the rest.
# Legend:
# [1] = NCI Yeast Anticancer Drug Screen. Data for the rad52 strain (AID 147);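 note: 0% = growth of vehicle-treated control cultures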; details: S. cerevisiae rad52 mutant growth inhibition, hits give high values
# Summary of the method: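 Read-out: growth inhibition versus vehicle-treated controls. Cells were a DNA repair-deficient yeast strain treated with compounds.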
# [2] = NCI Yeast Anticancer Drug Screen. Data for the wt1 strain (AID 149);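 note: 0% = growth of vehicle-treated wt1 cultures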; details: S. cerevisiae wt1 strain (SPY 50644) growth inhibition, hits give high values
# Summary of the method: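 The wt1 strain was treated with compounds, and growth was compared with vehicle-treated cultures to give inhibition.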
# [3] = NCI Yeast Anticancer Drug Screen. Data for the rad50EPP+ strain (AID 151);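 note: 0% = growth of vehicle-treated control cultures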; details: S. cerevisiae rad50 mutant strain, hits give high values
# Summary of the method: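 Growth inhibition read against vehicle controls in rad50EPP+ yeast, a strain altered in DNA damage repair, after compound exposure.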
# [4] = NCI Yeast Anticancer Drug Screen. Data for the mgt1 strain (AID 153); details: S. cerevisiae mgt1 mutant growth inhibition, hits give high values
# Summary of the method: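 mgt1 yeast grown with test compound; read-out is growth inhibition versus vehicle-treated cultures.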
# [5] = NCI Yeast Anticancer Drug Screen. Data for the rad50 strain (AID 155);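 note: 0% = growth of vehicle-only cultures of the same strain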; details: S. cerevisiae rad50 strain growth inhibition, hits give high values
# Summary of the method: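 Cells are treated with compound, grown, and their growth is then scored against vehicle-only cultures of the same repair-deficient yeast strain.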
# [6] = NCI Yeast Anticancer Drug Screen. Data for the mec2-1 strain (AID 157); details: S. cerevisiae mec2-1 strain, hits give high values
# Summary of the method: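 Yeast mec2-1 mutant treated with compound. Readout: growth inhibition vs vehicle controls.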
# [7] = NCI Yeast Anticancer Drug Screen. Data for the rad14 strain (AID 159);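 note: 0% = growth of vehicle-treated control cultures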; details: S. cerevisiae rad14 strain growth inhibition, hits give high values
# Summary of the method: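 Readout: yeast growth inhibition, referenced to vehicle-only cultures. Strain bears a defined alteration in DNA damage repair.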
# [8] = NCI Yeast Anticancer Drug Screen. Data for the sgs1 mgt1 strain (AID 161);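 note: 0% = growth of cultures given vehicle only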; details: S. cerevisiae sgs1 mgt1 strain, hits give high values
# Summary of the method: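 Test agents were incubated with a DNA-repair-mutant yeast strain. Growth was then read and compared against vehicle-treated controls.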
# [9] = NCI Yeast Anticancer Drug Screen. Data for the CLN2oe strain (AID 163);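 note: 0% = growth of vehicle-only control cultures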; details: S. cerevisiae CLN2oe strain, hits give high values
# Summary of the method: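 Read-out: yeast growth inhibition, expressed relative to vehicle-only controls. The strain bears an engineered cell-cycle alteration.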
# [10] = NCI Yeast Anticancer Drug Screen. Data for the cln2 rad14 strain (AID 165);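 note: 0% = growth equal to vehicle treated cultures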; details: S. cerevisiae cln2 rad14 strain, hits give high values
# Summary of the method: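 cln2 rad14 yeast strain; compound exposure; growth inhibition read vs vehicle controls.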
# [11] = NCI Yeast Anticancer Drug Screen. Data for the bub3 strain (AID 167); details: S. cerevisiae bub3 mutant strain, hits give high values
# Summary of the method: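 Part of a panel of yeast mutants defective in DNA damage repair or cell cycle regulation. Each strain is grown with compound, and inhibition is calculated relative to solvent-treated cultures.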
# [12] = NCI Yeast Anticancer Drug Screen. Data for the wt2 strain (AID 169);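 note: 0% = growth of vehicle-treated yeast cultures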; details: S. cerevisiae wt2 strain growth inhibition, hits give high values
# Summary of the method: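 Read-out: growth inhibition versus vehicle-treated control cultures after compound exposure of the yeast strain.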
# [13] = NCI Yeast Anticancer Drug Screen. Data for the mlh1 strain (AID 171);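 note: 0% = growth of vehicle-treated control cultures of the same strain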; details: S. cerevisiae mlh1 strain growth inhibition, hits give high values
# Summary of the method: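 Read-out: growth inhibition versus vehicle controls. Strain: engineered yeast with a defined DNA repair or cell cycle defect, compound-treated.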
# [14] = NCI Yeast Anticancer Drug Screen. Data for the sgs1 strain (AID 173);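 note: 0% = growth of vehicle-only control cultures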; details: S. cerevisiae sgs1 mutant, hits give high values
# Summary of the method: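 Read-out: yeast growth inhibition relative to vehicle controls, following compound exposure of a strain with a defined DNA repair/cell cycle alteration.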
# [15] = NCI Yeast Anticancer Drug Screen. Data for the mlh1 rad18 strain (AID 175); details: S. cerevisiae mlh1 rad18 strain growth inhibition, hits give high values
# Summary of the method: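 Yeast w/ defined DNA-repair lesions; compound exposure; growth vs vehicle controls → % inhibition.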
# [16] = NCI Yeast Anticancer Drug Screen. Data for the rad18 strain (AID 177); details: S. cerevisiae rad18 mutant growth inhibition, hits give high values
# Summary of the method: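 Readout: growth inhibition vs vehicle controls. Cells: genetically altered yeast strain, DNA repair defect.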
# [17] = at 5.0 µM (retest, dose inferred, filed as 0.5)
# [18] = at 50.0 µM (retest, dose inferred, filed as 5.0)
structure (smiles),measurement,setting,value
CC(C)NC(=O)OCc1c(COC(=O)NC(C)C)c(-c2ccc(Cl)c(Cl)c2)n2c1CCC2,growth inhibition,[1]; at 1.2 µM,-38%
same,growth inhibition,[1]; at 3.7 µM,-28%
same,growth inhibition,[1]; at 11.0 µM,-19%
same,growth inhibition,[1]; at 33.0 µM,1%
same,growth inhibition,[1]; at 100.0 µM,68%
same,growth inhibition,[2]; at 1.2 µM,-38%
same,growth inhibition,[2]; at 3.7 µM,-34%
same,growth inhibition,[2]; at 11.0 µM,-45%
same,growth inhibition,[2]; at 33.0 µM,-32%
same,growth inhibition,[2]; at 100.0 µM,30%
same,growth inhibition,[3]; at 1.2 µM,-23%
same,growth inhibition,[3]; at 3.7 µM,-18%
same,growth inhibition,[3]; at 11.0 µM,-5%
same,growth inhibition,[3]; at 33.0 µM,-18%
same,growth inhibition,[3]; at 100.0 µM,-4%
same,growth inhibition,[4]; at 1.2 µM,-60%
same,growth inhibition,[4]; at 3.7 µM,-48%
same,growth inhibition,[4]; at 11.0 µM,-59%
same,growth inhibition,[4]; at 33.0 µM,-39%
same,growth inhibition,[4]; at 100.0 µM,76% (active)
same,growth inhibition,[5]; at 1.2 µM,-35%
same,growth inhibition,[5]; at 3.7 µM,-29%
same,growth inhibition,[5]; [17],8%
same,growth inhibition,[5]; at 11.0 µM,-24%
same,growth inhibition,[5]; at 33.0 µM,1%
same,growth inhibition,[5]; [18],44%
same,growth inhibition,[5]; at 50.0 µM,58.6%
same,growth inhibition,[5]; at 100.0 µM,63%
same,growth inhibition,[6]; at 1.2 µM,-71%
same,growth inhibition,[6]; at 3.7 µM,-61%
same,growth inhibition,[6]; [17],-1%
same,growth inhibition,[6]; at 11.0 µM,-56%
same,growth inhibition,[6]; at 33.0 µM,-53%
same,growth inhibition,[6]; [18],8%
same,growth inhibition,[6]; at 50.0 µM,47.6%
same,growth inhibition,[6]; at 100.0 µM,47%
same,growth inhibition,[7]; at 1.2 µM,-33%
same,growth inhibition,[7]; at 3.7 µM,-26%
same,growth inhibition,[7]; at 11.0 µM,-30%
same,growth inhibition,[7]; at 33.0 µM,10%
same,growth inhibition,[7]; at 100.0 µM,84% (active)
same,growth inhibition,[8]; [17],9%
same,growth inhibition,[8]; [18],72% (active)
same,growth inhibition,[8]; at 50.0 µM,23%
same,growth inhibition,[9]; at 1.2 µM,4%
same,growth inhibition,[9]; at 3.7 µM,0%
same,growth inhibition,[9]; at 11.0 µM,4%
same,growth inhibition,[9]; at 33.0 µM,11%
same,growth inhibition,[9]; at 100.0 µM,32%
same,growth inhibition,[10]; [17],23%
same,growth inhibition,[10]; [18],24%
same,growth inhibition,[10]; at 50.0 µM,3.3%
same,growth inhibition,[11]; at 1.2 µM,-65%
same,growth inhibition,[11]; at 3.7 µM,-66%
same,growth inhibition,[11]; [17],18%
same,growth inhibition,[11]; at 11.0 µM,-69%
same,growth inhibition,[11]; at 33.0 µM,-34%
same,growth inhibition,[11]; [18],79% (active)
same,growth inhibition,[11]; at 50.0 µM,17.4%
same,growth inhibition,[11]; at 100.0 µM,63%
same,growth inhibition,[12]; at 1.2 µM,-31%
same,growth inhibition,[12]; at 3.7 µM,-21%
same,growth inhibition,[12]; at 11.0 µM,-31%
same,growth inhibition,[12]; at 33.0 µM,-36%
same,growth inhibition,[12]; at 100.0 µM,26%
same,growth inhibition,[13]; at 1.2 µM,-44%
same,growth inhibition,[13]; at 3.7 µM,-71%
same,growth inhibition,[13]; at 11.0 µM,-69%
same,growth inhibition,[13]; at 33.0 µM,-40%
same,growth inhibition,[13]; at 100.0 µM,76% (active)
same,growth inhibition,[14]; at 1.2 µM,-21%
same,growth inhibition,[14]; at 3.7 µM,-17%
same,growth inhibition,[14]; at 11.0 µM,-1%
same,growth inhibition,[14]; at 33.0 µM,12%
same,growth inhibition,[14]; at 100.0 µM,80% (active)
same,growth inhibition,[15]; [17],13%
same,growth inhibition,[15]; [18],68%
same,growth inhibition,[15]; at 50.0 µM,69.2%
same,growth inhibition,[16]; at 1.2 µM,-17%
same,growth inhibition,[16]; at 3.7 µM,2%
same,growth inhibition,[16]; at 11.0 µM,1%
same,growth inhibition,[16]; at 33.0 µM,34%
same,growth inhibition,[16]; at 100.0 µM,84% (active)
CC1=C(SCCO)C(=O)c2ccccc2C1=O,growth inhibition,[1]; at 1.2 µM,-4%
same,growth inhibition,[1]; at 3.7 µM,1%
same,growth inhibition,[1]; at 11.0 µM,13%
same,growth inhibition,[1]; at 33.0 µM,68%
same,growth inhibition,[1]; at 100.0 µM,67%
same,growth inhibition,[2]; at 1.2 µM,-4%
same,growth inhibition,[2]; at 3.7 µM,-4%
same,growth inhibition,[2]; at 11.0 µM,-2%
same,growth inhibition,[2]; at 33.0 µM,4%
same,growth inhibition,[2]; at 100.0 µM,4%
same,growth inhibition,[3]; at 1.2 µM,-7%
same,growth inhibition,[3]; at 3.7 µM,5%
same,growth inhibition,[3]; at 11.0 µM,35%
same,growth inhibition,[3]; at 33.0 µM,75% (active)
same,growth inhibition,[3]; at 100.0 µM,71% (active)
same,growth inhibition,[4]; at 1.2 µM,-3%
same,growth inhibition,[4]; at 3.7 µM,-3%
same,growth inhibition,[4]; at 11.0 µM,23%
same,growth inhibition,[4]; at 33.0 µM,-10%
same,growth inhibition,[4]; at 100.0 µM,6%
same,growth inhibition,[5]; at 1.2 µM,-3%
same,growth inhibition,[5]; at 3.7 µM,0%
same,growth inhibition,[5]; [17],1%
same,growth inhibition,[5]; at 11.0 µM,-8%
same,growth inhibition,[5]; at 33.0 µM,37%
same,growth inhibition,[5]; [18],99% (active)
same,growth inhibition,[5]; at 50.0 µM,84.2% (active)
same,growth inhibition,[5]; at 100.0 µM,42%
same,growth inhibition,[6]; at 1.2 µM,-1%
same,growth inhibition,[6]; at 3.7 µM,-1%
same,growth inhibition,[6]; [17],-22%
same,growth inhibition,[6]; at 11.0 µM,0%
same,growth inhibition,[6]; at 33.0 µM,13%
same,growth inhibition,[6]; [18],80% (active)
same,growth inhibition,[6]; at 50.0 µM,73.3% (active)
same,growth inhibition,[6]; at 100.0 µM,11%
same,growth inhibition,[7]; at 1.2 µM,2%
same,growth inhibition,[7]; at 3.7 µM,3%
same,growth inhibition,[7]; at 11.0 µM,8%
same,growth inhibition,[7]; at 33.0 µM,17%
same,growth inhibition,[7]; at 100.0 µM,20%
same,growth inhibition,[8]; [17],-37%
same,growth inhibition,[8]; [18],72% (active)
same,growth inhibition,[8]; at 50.0 µM,81.5% (active)
same,growth inhibition,[9]; at 1.2 µM,0%
same,growth inhibition,[9]; at 3.7 µM,-5%
same,growth inhibition,[9]; at 11.0 µM,-2%
same,growth inhibition,[9]; at 33.0 µM,12%
same,growth inhibition,[9]; at 100.0 µM,14%
same,growth inhibition,[10]; [17],-16%
same,growth inhibition,[10]; [18],27%
same,growth inhibition,[10]; at 50.0 µM,67.2%
same,growth inhibition,[11]; at 1.2 µM,-4%
same,growth inhibition,[11]; at 3.7 µM,-1%
same,growth inhibition,[11]; [17],-19%
same,growth inhibition,[11]; at 11.0 µM,5%
same,growth inhibition,[11]; at 33.0 µM,29%
same,growth inhibition,[11]; [18],77% (active)
same,growth inhibition,[11]; at 50.0 µM,81.2% (active)
same,growth inhibition,[11]; at 100.0 µM,29%
same,growth inhibition,[12]; at 1.2 µM,-2%
same,growth inhibition,[12]; at 3.7 µM,0%
same,growth inhibition,[12]; at 11.0 µM,3%
same,growth inhibition,[12]; at 33.0 µM,18%
same,growth inhibition,[12]; at 100.0 µM,17%
same,growth inhibition,[13]; at 1.2 µM,0%
same,growth inhibition,[13]; at 3.7 µM,-2%
same,growth inhibition,[13]; at 11.0 µM,7%
same,growth inhibition,[13]; at 33.0 µM,8%
same,growth inhibition,[13]; at 100.0 µM,5%
same,growth inhibition,[14]; at 1.2 µM,-2%
same,growth inhibition,[14]; at 3.7 µM,-2%
same,growth inhibition,[14]; at 11.0 µM,7%
same,growth inhibition,[14]; at 33.0 µM,40%
same,growth inhibition,[14]; at 100.0 µM,35%
same,growth inhibition,[15]; [17],-29%
same,growth inhibition,[15]; [18],62%
same,growth inhibition,[15]; at 50.0 µM,81.1% (active)
same,growth inhibition,[16]; at 1.2 µM,-12%
same,growth inhibition,[16]; at 3.7 µM,-10%
same,growth inhibition,[16]; at 11.0 µM,-3%
same,growth inhibition,[16]; at 33.0 µM,33%
same,growth inhibition,[16]; at 100.0 µM,51%
